Source: the supplement of paper PMC9262897, “Low-cost anti-mycobacterial drug discovery using engineered E. coli” (Nature Communications, 2022)
Where a name gives a salt, the structure may show the parent alone. ± gives the standard deviation of the averaged measurements.

system: E. coli TESEC Mtb Alr; assay: growth (OD600 after 10 h); higher = more growth (less inhibition); settings: arabinose 1000 nM; compound 0.1 mM; raw OD600 reference: median of DMSO wells 0.294, cell-free background 0.041
Experimental: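 TESEC Mtb Alr E. coli, or the Alr+ wild-type control, in 384-well plates with Prestwick library compounds at 0.1 mM and 1% DMSO, across arabinose induction levels of 1E3 to 1E7 nM. Growth is read as OD600 after 10 h at 37 °C in triplicate biological replicates.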

SMILES | growth
O=C1c2cccc(O)c2C(=O)c2c(O)cccc21 [1,8-Dihydroxyanthraquinone] | 0.15 ± 0.013
CC(N/C(=N\C#N)Nc1ccncc1)C(C)(C)C (centres undefined) [Pinacidil] | 0.274 ± 0.011
COc1ccc2c(c1)c(CC(=O)OCC(=O)O)c(C)n2C(=O)c1ccc(Cl)cc1 [Acemetacin] | 0.198 ± 0.012
O=C(O)c1ccccc1C(=O)Nc1ccc(S(=O)(=O)Nc2nccs2)cc1 [Phthalylsulfathiazole] | 0.298 ± 0.011
c1ccc2c(c1)CCCC2C1=NCCN1 (centres undefined) [Tetrahydrozoline hydrochloride] | 0.297 ± 0.012
Cc1nnc(NS(=O)(=O)c2ccc(N)cc2)s1 [Sulfamethizole] | 0.288 ± 0.011

same assay, conditions: arabinose 10000 nM; compound 0.1 mM; raw OD600 reference: median of DMSO wells 0.264, cell-free background 0.041

SMILES | growth
COc1cc(C(=O)NS(=O)(=O)c2ccccc2C)ccc1Cc1cn(C)c2ccc(NC(=O)OC3CCCC3)cc12 [Zafirlukast] | 0.0651 ± 0.0044
NNc1nncc2ccccc12 [Hydralazine hydrochloride] | 0.256 ± 0.0092
Nc1c2c(nc3ccccc13)CCCC2O (racemic) [Hydroxytacrine maleate (R,S)] | 0.257 ± 0.0076
CCN(CC)CCOC(=O)C1(C2CCCCC2)CCCCC1 [Dicyclomine hydrochloride] | 0.195 ± 0.0043
O=C(Oc1cccc2cccnc12)c1ccccc1 [Benzoxiquine] | 0.28 ± 0.0036
O=C1CC2(CCCC2)CC(=O)N1CCCCN1CCN(c2ncccn2)CC1 [Buspirone hydrochloride] | 0.2798 ± 0.0023
CCN(CC)C(=O)C1(c2ccccc2)CC1CN (centres undefined) [Milnacipran hydrochloride] | 0.271 ± 0.0097
CCN(CC)CC#CCOC(=O)C(O)(c1ccccc1)C1CCCCC1 (centres undefined) [Oxybutynin chloride] | 0.167 ± 0.004
C[C@]12C=CC(=O)C=C1CC[C@H]1[C@@H]3C[C@@H](O)[C@](O)(C(=O)CO)[C@@]3(C)C[C@H](O)[C@@]12F [Triamcinolone] | 0.266 ± 0.0064
O=C(CCCCC(=O)Nc1c(I)cc(I)c(C(=O)O)c1I)Nc1c(I)cc(I)c(C(=O)O)c1I [Iodipamide] | 0.245 ± 0.0068
CCN(CCO)CCCC(C)Nc1ccnc2cc(Cl)ccc12 (centres undefined) [Hydroxychloroquine sulfate] | 0.27 ± 0.0028
Cc1ccsc1/C=C/C1=NCCCN1C [Morantel tartrate] | 0.252 ± 0.0038
Cc1noc(NS(=O)(=O)c2ccc(N)cc2)c1C [Sulfisoxazole] | 0.203 ± 0.0055
C=CCOc1ccccc1OCC(O)CNC(C)C (centres undefined) [Oxprenolol hydrochloride] | 0.271 ± 0.0046
CCOc1ccc2c(c1)C(C)=CC(C)(C)N2 [Ethoxyquin] | 0.249 ± 0.007
CC1Cc2ccccc2N1NC(=O)c1ccc(Cl)c(S(N)(=O)=O)c1 (centres undefined) [Indapamide] | 0.27 ± 0.011
CCC(=O)OCC(=O)[C@@]1(OC(=O)CC)[C@H](C)C[C@H]2[C@H]3[C@H]([C@@H](O)C[C@@]21C)[C@@]1(C)C=CC(=O)C=C1C[C@H]3Cl [Alclometasone dipropionate] | 0.277 ± 0.017
Cc1scc2c1N(C(=O)CN1CCN(C)CC1)c1ccccc1NC2=O [Telenzepine dihydrochloride] | 0.241 ± 0.0053
O=C1CC[C@@H](C(=O)N2CSC[C@H]2C(=O)O)N1 [Pidotimod] | 0.261 ± 0.005
CCC1NC(=O)c2cc(S(N)(=O)=O)c(Cl)cc2N1 (centres undefined) [Quinethazone] | 0.266 ± 0.0054
CN1CCCN(C(c2ccccc2)c2ccc(Cl)cc2)CC1 (centres undefined) [Homochlorcyclizine dihydrochloride] | 0.169 ± 0.0051
C1N2CN3CN1CN(C2)C3 [Methenamine] | 0.275 ± 0.0029
CC(C)(O/N=C(\C(=O)N[C@@H]1C(=O)N2C(C(=O)[O-])=C(C[n+]3ccccc3)CS[C@H]12)c1csc(N)n1)C(=O)O [Ceftazidime pentahydrate] | 0.0396 ± 0.0004
CC(C(O)c1ccc(O)cc1)N1CCC(Cc2ccccc2)CC1 (centres undefined) [Ifenprodil tartrate] | 0.276 ± 0.0052
CCN(CC)CCNC(=O)c1ccc(N)cc1 [Procainamide hydrochloride] | 0.2558 ± 0.0023
CC[C@H]1OC(=O)[C@H](C)[C@@H](O[C@H]2C[C@@](C)(OC)[C@@H](O)[C@H](C)O2)[C@H](C)[C@@H](O[C@@H]2O[C@H](C)C[C@H](N(C)C)[C@H]2O)[C@](C)(O)C[C@@H](C)CN(C)[C@H](C)[C@@H](O)[C@]1(C)O [Azithromycin] | 0.03977 ± 0.00031
OC(CCN1CCCCC1)(c1ccccc1)C1CCCCC1 (centres undefined) [Trihexyphenidyl-D,L Hydrochloride] | 0.265 ± 0.012
CN1C(C(=O)Nc2ccccn2)=C(O)c2ccccc2S1(=O)=O [Piroxicam] | 0.253 ± 0.0061
